Bioassay records: PubChem, Broad Institute
Shown are actives, neighbours in structure and some others; about 2.7% of the full set was active somewhere.
F508del corr = CFTR F508del correction in bronchial cells | actives 0.36% (n = 350,000) | CFBE cells, YFP halide quenching; stimulated with forskolin plus potentiator P3; % fluorescence drop versus neutral controls | activity (quench increase), % at 7.58 µM;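 active means mean added fluorescence quench of at least 8% versus neutral control, with both replicates also reaching 8%; inconclusive means only one of the mean or replicate conditions met; inactive means mean below 8% and not both replicates reaching 8%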;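 further: cells transiently co-express mutant CFTR-F508del with the halide-sensitive YFP; corrector assay measuring rescue of mutant channel to the surface after 24 h compound exposure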
GSIS activator = primary screen for activators of insulin secretion dependent on glucose, INS-1E cells, GLuc reporter luminescence. INS-1E GLuc reporter insulin secretion, 2-3 h. activation, % at 16.6 µM. actives 0.61% (n = 370,000);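 active means lowest replicate activation of at least 40%, so every replicate reaches that level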;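 further: 0% = median of neutral control wells and 100% = median of IBMX positive control wells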
Env fusion inh = inhibitors of HIV Env-mediated cell fusion; actives 1.1% (n = 360,000); HeLa-JRFL Env/CEM21 cell fusion, luciferase; inhibition, % at 12.3 µM;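 active means mean replicate inhibition score of at least 50 and every replicate individually at or above 50; inconclusive means only one of the two criteria met; inactive means mean below 50 and not all replicates reaching 50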;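 further: 0% = plate neutral controls and 100% = maraviroc near 300 nM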
EWS-Fli inh = EWS/Fli transcriptional activity inhibition; inhibition, % at 12.6 µM; A673 NR0B1-luciferase reporter, viability-normalised; actives 0.67% (n = 350,000); AID 651661;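 active means mean inhibition of at least 50% after viability correction, with every replicate also passing that limit; inconclusive means mean reaches 50% but only one of two replicates passes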;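 further: firefly luciferase signal divided by Alamar Blue viability fluorescence both relative to DMSO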
PAX8 reporter = PAX8 transcriptional activity inhibition. RMG-I TPO-luciferase reporter, SteadyGlo, 24 h. inhibition, % at 12.6 µM. actives 1.2% (n = 360,000);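 active means mean replicate inhibition at least 60% with every replicate also reaching 60%; inconclusive means only one of the two criteria is met; inactive means mean below 60% and not all replicates reaching 60%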;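 further: luciferase light reporting Pax8 driven TPO promoter activity; plate controls were median of neutral control wells for no effect and mitoxantrone controls for full effect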
PGC1a acetyl inh = PGC1a acetylation modulation, inhibitor mode. U2OS PGC1a acetylation, AlphaScreen anti-acetyl-lysine; with virally co-expressed GCN5 acetyltransferase. inhibition, % at 15.6 µM. actives 0.17% (n = 350,000);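 active means every replicate shows inhibition of at least 40%; inconclusive means mean inhibition at least 40% but some replicate below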;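 further: 0% = neutral control wells and 100% = positive control wells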
Numbers without * were called inactive; ? = inconclusive; nt = no result given; + = active, no number; ! = not confirmed by another sample; [ ] = another dose, or the depositor's remark.

SMILES | F508del corr | GSIS activator | Env fusion inh | EWS-Fli inh | PAX8 reporter | PGC1a acetyl inh
CC1CCC(C(C)C)C(OC(=O)Cn2c(-c3ccc(Cl)cc3)[n+](C)c3ccccc32)C1 (configuration not stated) | -2.2 | 88.4 | 68.5* | 22.6 | 96.5* | 1.8
Oc1cccc(C(Nc2nccs2)c2ccc3cccnc3c2O)c1 (configuration not stated) | -3.2 | -1.3 | 35.9 | 14.5 | 74.6* | 3.8
CC=Cc1ccc2n(c1=O)C[C@@H]1[C@@H](CO)[C@H](C(=O)NCC3CC3)N(Cc3cccnc3)[C@H]21 (mixture of isomers) | -0.4 | 1.7 | nt | -5.1 | -6.9 | nt
COc1ccc2c3c(n(C)c2c1)[C@@H](CO)N(Cc1ccncc1)CC31CCN(C(=O)Nc2cccc(F)c2)CC1 | -5.3 | -29.0 | nt | 18.6 | nt | -2.8
Cc1cc(C)n(CC(=O)n2c3ccccc3c3ccccc32)n1 | nt | 52.9* | nt | nt | nt | -0.1
CCOc1ccccc1NS(=O)(=O)c1ccc(-c2cnc(C3CC3)o2)cc1 | 3.4 | 15.5 | 10.4 | nt | 76.4* | -17.3
CCCC#Cc1cnc2c(c1)C(=O)N([C@H](C)CO)C[C@H](C)[C@H](CN(C)C(=O)Nc1c(C)noc1C)O2 | -0.6 | 1.9 | 2.4[16.7 µM] | -35.5 | nt | -1.4
CCN(CC)S(=O)(=O)c1cc(OC)ccc1N=Nc1ccc(O)c2ncccc12 | 0.2 | 14.0 | 50.7 | 27.9 | 96.3* | 28.2
N#C[C@H]1[C@H](c2ccc(C#Cc3ccccc3F)cc2)[C@H](CO)N1C(=O)c1cccnc1 | 0.2 | -7.7 | nt | -12.4 | -10.8 | -15.0
CCC(=O)Oc1ccc2c(C)cc(=O)oc2c1C(=O)c1ccccc1 | -0.3 | -1.9 | nt | 10.9 | 88.2* | 14.4
Cc1ccc(S(=O)(=O)CCSC(=N)N)cc1 | -8.7 | 5.7 | 11.4 | 11.3 | 68.9* | -67.1
CC(=Nc1ccc(O)cc1)c1sc2ccccc2c1O | nt | nt | nt | nt | nt | -0.9
CO[C@H]1CN(C)C(=O)c2ccc(NC(=O)C3CC3)cc2OC[C@@H](C)N(Cc2ccc(F)cc2)C[C@H]1C | -0.3 | -6.4 | nt | -8.1 | -13.2 | nt
C[C@H](CO)N1C[C@H](C)[C@H](CN(C)S(=O)(=O)c2ccc(Cl)cc2)Oc2ccc(NC(=O)CCC(F)(F)F)cc2CC1=O | -4.0 | -12.3 | -57.6[16.7 µM] | 59.1* | 34.3 | 5.2
O=C(NCCCc1ccccc1)c1ccccc1 | nt | nt | nt | nt | nt | -0.6
COc1ccc(-c2cc(C)no2)cc1S(=O)(=O)NCC(C)c1ccccc1 (configuration not stated) | -1.1 | -7.2 | 55.9* | -1.2 | -0.1 | -2.6
C[C@@H]1CN([C@H](C)CO)C(=O)Cc2cc(NS(=O)(=O)c3ccc(F)cc3)ccc2O[C@@H]1CN(C)Cc1ccc(C(F)(F)F)cc1 | 3.9 | -14.3 | 22.0[16.7 µM] | 7.5 | -13.4 | 12.8
COc1ccccc1-n1c(C)nnc1SCC(=O)Nc1cc(C)cc(C)c1 | nt | nt | 55.6* | nt | nt | -16.6
O=C(NC1=C(Nc2ccc(Cl)cc2)C(=O)c2ccccc2C1=O)c1ccccc1 | nt | nt | -30.9 | -7.8 | 46.9 | nt
CCOc1cc(/C=C2\CN(C)C/C(=C\c3ccc(O)c(OCC)c3)C2=O)ccc1O | -4.1 | -18.5 | -310.3 | 52.6* | 5.2 | 53.2*
CCC(=O)OCCNc1cc(Sc2nccn2C)c2nonc2c1[N+](=O)[O-] | nt | 111.4* | -183.7 | nt | 104.4* | nt
COc1cc(C(=O)O)ccc1O | -3.2 | -4.5 | 2.8 | -1.0 | -6.0 | -4.5
O=C(Cc1ccc(F)cc1)OCC(=O)N1CCN(S(=O)(=O)c2ccc(Cl)cc2)CC1 | -2.0 | -14.9 | -2.1 | -9.6 | 101.3* | nt
O=C(O)COc1ccccc1-c1nc(-c2ccccc2)c(-c2ccccc2)[nH]1 | 1.0 | 3.8 | 5.9 | 10.1 | -23.7 | -2.3
COc1cc(N2C(=O)C=CC2=O)ccc1N1C(=O)C=CC1=O | -3.5 | nt | -239.0 | 60.4* | 115.4* | -14.7
SMILES | F508del corr | GSIS activator | Env fusion inh | EWS-Fli inh | PAX8 reporter | PGC1a acetyl inh
C[C@H]1CN([C@@H](C)CO)C(=O)c2cc(N(C)C)ccc2O[C@@H]1CN(C)Cc1ccc(Cl)c(Cl)c1 | -1.1 | -32.6 | 47.1[16.7 µM] | 7.8 | 18.1 | 0.8
CC(NC(=O)C1CCCN1S(=O)(=O)c1ccccc1)c1ccccc1 (configuration not stated) | 0.8 | 35.1 | -7.3 | 5.9 | 26.6 | nt
CC(C)NC(=O)Nc1ccc2c(c1)C(=O)N([C@@H](C)CO)C[C@@H](C)[C@@H](CN(C)Cc1ccccc1)O2 | -3.0 | 12.3 | 2.2[16.7 µM] | 2.1 | -3.7 | -4.9
COc1ccc2c3c(n(C)c2c1)[C@@H](CO)N(C(=O)C1CC1)CC31CN(Cc2cccc(F)c2)C1 | 1.4 | -7.0 | nt | 0.1 | 7.2 | nt
COc1ccccc1Nc1c2c(nc3ccc(N)cc13)CCCC2 | 3.1 | 65.4* | 11.1 | 8.9 | 9.1 | -8.6
N#C/C(=N\Nc1cccc([N+](=O)[O-])c1)C(=O)c1ccc(Br)cc1 | 6.9 | 11.3 | 42.4 | 26.3 | 90.6* | 5.3
C[C@@H]1CN([C@H](C)CO)C(=O)c2cc(Br)cnc2O[C@H]1CN(C)C(=O)Nc1ccccc1 | -2.1 | 10.8 | -10.0[16.7 µM] | -2.2 | nt | 9.5
COc1ccc(CCNC(=O)C2CCN(Cc3nc(-c4ccccc4C)oc3C)CC2)cc1OC | nt | nt | 56.8* | nt | nt | -10.1
O=C(NN(Cc1ccccc1)Cc1ccccc1)c1ccccc1 | -1.1 | 48.9* | nt | 1.1 | -8.9 | -7.3
Cc1ccc(-n2c(SCC(=O)N3CCOCC3)nnc2-c2cccnc2)cc1C | nt | nt | nt | nt | nt | -3.1
CCCC(=O)Nc1ccc2c(c1)OC[C@@H](C)N(C(=O)CN(C)C)C[C@@H](C)[C@H](OC)CN(C)C2=O | -0.3 | 0.9 | 12.4[16.7 µM] | 4.6 | -12.5 | 21.9
COc1ccc2c3c(n(C)c2c1)[C@H](CO)N(C(=O)CC1CC1)CC31CCN(C(=O)CC2CC2)CC1 | 1.7 | 2.9 | -2.1[16.7 µM] | -9.0 | nt | nt
C[C@H](CO)N1C[C@H](C)[C@@H](CN(C)Cc2ccc(C(=O)O)cc2)OCCCC[C@H](C)Oc2ccc(NC(=O)Nc3ccccc3)cc2C1=O | 0.6 | 4.5 | 3.4[16.7 µM] | -9.0 | -41.6 | 4.2
